Source: PubChem BioAssay (EPA / NIEHS)
Results filed as inconclusive are left out. The source made the active and inactive calls. The calls were made as follows, unless noted: active = hit-call score of the fitted dose curve at least 0.9, where 1 is the maximum; inactive = score below 0.9.

Columns and labels:
[1] = CCTE_Deisenroth_DEVTOX-GLR_legacy_CellCount: (Legacy) Viability Assessment in CCTE's DevTox GLR-Endo Assay, Deisenroth Lab (AID 2284331); settings: actives raise or lower the signal
How it was run: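 Nuclei count by fluorescence high-content imaging (5 fields/well) after 48 h differentiation of RUES2-GLR cells. Two exposures, 24 h apart; 1 nM - 200 uM series; n=4. Bidirectional fit vs DMSO.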

[2] = system: SRY-box transcription factor 17 (SOX17) Protein Expression, Deisenroth Lab, SOX17 (gene 64321); experiment: CCTE_Deisenroth_DEVTOX-GLR_legacy_Sox17: (Legacy) CCTE's DevTox GLR-Endo Assay Evaluation of SRY-box transcription factor 17 (SOX17) Protein Expression, Deisenroth Lab (AID 2284341); settings: actives raise or lower the signal
How it was run: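 RUES2-GLR human pluripotent cells, seeded 24 h, then differentiated 48 h in defined media with two chemical exposures 24 h apart (1 nM - 200 uM, 10 points). Sox17+ fraction from high-content fluorescence imaging; bidirectional fit versus 0.2% DMSO.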

[3] = system: SRY-box transcription factor 2 (SOX2) Protein Expression, Deisenroth Lab, SOX2 (gene 6657); experiment: CCTE_Deisenroth_DEVTOX-GLR_legacy_Sox2: (Legacy) CCTE's DevTox GLR-Endo Assay Evaluation of SRY-box transcription factor 2 (SOX2) Protein Expression, Deisenroth Lab (AID 2284346)
How it was run: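 Percent Sox2-positive cells was scored by high-content imaging of 5 fields per well. Positivity cutoff was 5x BMAD over the directed endoderm control, and the DMSO median was subtracted. Cells were RUES2-GLR, dosed twice at 24-h intervals over 48 h of differentiation (1 nM-200 uM).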

[4] = CCTE_Deisenroth_H295R-HTRF_384WELL_ESTRADIOL: CCTE's H295R-HTRF Assay Evaluation of Estradiol Concentration, Deisenroth Lab (AID 2284361); settings: actives raise or lower the signal
How it was run: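 Estradiol secreted into medium by H295R adrenocortical cells, quantified by HTRF after 48 h dosing over a nine-point 0.001 - 100 uM final range; gain or loss versus DMSO. Parallel ATP-luminescence viability readout; n=5 experiments.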

[5] = CCTE_Deisenroth_H295R-HTRF_384WELL_TESTOSTERONE: CCTE's H295R-HTRF Assay Evaluation of Testosterone Concentration, Deisenroth Lab (AID 2284373); settings: actives raise or lower the signal
How it was run: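 H295R cells were acclimated 24 h, then exposed 48 h to nine concentrations (0.001–100 uM final) in technical triplicate, n=5. Testosterone in conditioned medium was measured by HTRF (em 620/665 nm). Fitting was bidirectional versus DMSO; CellTiter-Glo viability ran on the same plates.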

[6] = CCTE_Deisenroth_H295R-HTRF_384WELL_CTOX: Cytotoxicity Assessment in CCTE's H295R-HTRF Assay, Deisenroth Lab (AID 2284380; active = hit-call score of the fitted dose curve at least 0.9, where 1 is the maximum)
How it was run: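 Luminescent ATP viability readout (CellTiter-Glo 2.0), multiplexed on plates used for hormone sampling, after 48 h chemical exposure. Human H295R cells; final concentrations 0.001–100 uM in nine steps, technical triplicates, five experiments; DMSO baseline.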

[7] = system: SRY-box transcription factor 2 (SOX2) Protein Expression, Deisenroth Lab, SOX2 (gene 6657); experiment: CCTE_Deisenroth_DEVTOX-GLR_Endo_SOX2: CCTE's DevTox GLR-Endo Assay Evaluation of SRY-box transcription factor 2 (SOX2) Protein Expression, Deisenroth Lab (AID 2284412; active = hit-call score of the fitted dose curve at least 0.9, where 1 is the maximum)
How it was run: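 Endpoint is percent SOX2-positive cells (SOX2+ count/total cells) minus 0.2% DMSO control, from high-content imaging of fixed, nuclear-stained RUES2-GLR cells. Dosing twice at 24 h intervals over 48 h differentiation, 1 nM–200 uM in 10 points.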

[8] = system: SRY-box transcription factor 17 (SOX17) Protein Expression, Deisenroth Lab, SOX17 (gene 64321); experiment: CCTE_Deisenroth_DEVTOX-GLR_Endo_SOX17: CCTE's DevTox GLR-Endo Assay Evaluation of SRY-box transcription factor 17 (SOX17) Protein Expression, Deisenroth Lab (AID 2284413)
How it was run: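 RUES2-GLR human pluripotent cells were seeded 24 h, then differentiated toward endoderm for 48 h with two chemical exposures 24 h apart (10-point series, 1 nM - 200 uM). Nuclei-stained fixed cells were imaged; endpoint is percent change in SOX17+ cells versus 0.2% DMSO.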

[9] = system: Brachyury (BRA) Protein Expression, TBXT (gene 6862); experiment: CCTE_Deisenroth_DEVTOX-GLR_Endo_BRA: CCTE's DevTox GLR-Endo Assay Evaluation of Brachyury (BRA) Protein Expression, Deisenroth Lab (AID 2284417)
How it was run: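 RUES2-GLR human pluripotent cells, seeded 24 h, then differentiated 48 h in defined media with two chemical exposures 24 h apart (10-point series, 1 nM - 200 uM). Fixed, nuclear-stained, imaged; endpoint is percent BRA+ cells minus 0.2% DMSO control.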

[10] = CCTE_Deisenroth_DEVTOX-GLR_Endo_CellCount: Viability Assessment in CCTE's DevTox GLR-Endo Assay, Deisenroth Lab (AID 2284420)
How it was run: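 Human pluripotent RUES2-GLR line; 24 h pre-seed; 48 h endoderm-directed differentiation; 2 doses, q24h; 10 conc., 1 nM - 200 uM; fix + nuclear dye; 5 fields/well imaged; readout = nuclei count, % change vs 0.2% DMSO; n=4.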

[11] = system: SRY-box transcription factor 17 (SOX17) Protein Expression, Deisenroth Lab, SOX17 (gene 64321); experiment: CCTE_Deisenroth_DEVTOX-GLR_Pluri_SOX17: CCTE's DevTox GLR-Pluri Assay Evaluation of SRY-box transcription factor 17 (SOX17) Protein Expression, Deisenroth Lab (AID 2284427; active = hit-call score of the fitted dose curve at least 0.9, where 1 is the maximum)
How it was run: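 Human RUES2-GLR pluripotent line; 24 h seeding, 48 h defined-media differentiation, 2 doses q24h, 10 conc 1 nM - 200 uM. Fix, nuclear stain, image 5 fields/well. Endpoint = %SOX17+ minus 0.2% DMSO; n=4.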

[12] = system: SRY-box transcription factor 2 (SOX2) Protein Expression, Deisenroth Lab, SOX2 (gene 6657); experiment: CCTE_Deisenroth_DEVTOX-GLR_Pluri_SOX2: CCTE's DevTox GLR-Pluri Assay Evaluation of SRY-box transcription factor 2 (SOX2) Protein Expression, Deisenroth Lab (AID 2284428)
How it was run: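 Steps: seed RUES2-GLR cells for 24 h; start 48 h differentiation in defined media; dose test chemicals at 0 and 24 h (1 nM–200 uM); fix, stain nuclei, image; compute SOX2+ percentage against 0.2% DMSO wells.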

[13] = system: Brachyury (BRA) Protein Expression, Deisenroth Lab, TBXT (gene 6862); experiment: CCTE_Deisenroth_DEVTOX-GLR_Pluri_BRA: CCTE's DevTox GLR-Pluri Assay Evaluation of Brachyury (BRA) Protein Expression, Deisenroth Lab (AID 2284429; active = hit-call score of the fitted dose curve at least 0.9, where 1 is the maximum)
How it was run: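 Percent BRA+ cells (BRA+ count over total cells) by high-content imaging of fixed RUES2-GLR cultures, corrected by 0.2% DMSO control. Cells received two doses over 48-hour differentiation, 1 nM–200 uM, n=4 experiments.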

[14] = IUF_NPC1_cytotoxicity_72hr: Cytotoxicity Assessment at 72 hours in the Leibniz Research Institute for Environmental Medicine (IUF) Neural Progenitor Cell Proliferation Assay (NPC1) (AID 2284332; active = hit-call score of the fitted dose curve at least 0.9, where 1 is the maximum;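 also: rising LDH signal means more cytotoxicity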)
How it was run: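 Cytotoxicity by LDH membrane-integrity assay on medium supernatants, fluorescence via resazurin reduction, after 3-day single exposure of primary hNPC spheres at 37C, pH 7.2-7.6 with growth factors. Fitted upward against baseline.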

[15] = CCTE_Mundy_HCI_iCellGluta_NOG_NeuronCount: CCTE's Neurite Outgrowth Assay in iCellGluta cells for Neuron Count, Mundy Lab (AID 2284340; active = hit-call score of the fitted dose curve at least 0.9, where 1 is the maximum;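 also: cells fixed about 48 h after compound addition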)
How it was run: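 Neuron count read by automated high-content imaging of Hoechst 33342 and betaIII-tubulin/Alexa Fluor-488 labelling in human iPSC glutamatergic neurons. Activity fitted relative to DMSO.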

[16] = CCTE_Mundy_HCI_iCellGluta_NOG_NeuriteCount: CCTE's Neurite Outgrowth Assay in iCellGluta cells for Neurite Count, Mundy Lab (AID 2284342; active = hit-call score of the fitted dose curve at least 0.9, where 1 is the maximum;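 also: chemical exposure about 48 hours starting 2 hours after plating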)
[17] = VALA_MIGHUV1_ScratchOnly_WoundArea: VALA Sciences human Umbilical Vein Endothelial Cell Migration (MIGHUV) Assay, Area of Scratch Wound Inhibited Recovery (AID 2284336; active = hit-call score of the fitted dose curve at least 0.9, where 1 is the maximum)
How it was run: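 Wound area remaining after 24 h recovery imaged by Hoechst nuclear fluorescence in scratched HUVEC cultures, chemicals added within 30 min of scratching across a 6-point series. Gain of signal fitted against 0.1% DMSO; cytochalasin D positive control.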

[18] = VALA_TUBIPS_Antagonist_CellCount: Viability Assessment in the VALA Sciences human iPS-derived Endothelial Tubule Formation (TUBIPS) Antagonism Assay (AID 2284335; active = hit-call score of the fitted dose curve at least 0.9, where 1 is the maximum)
[19] = VALA_TUBHUV_Agonist_TubuleLength: VALA Sciences human Umbilical Vein Endothelial Tubule Formation (TUBHUV) Agonism Assay (AID 2284337; active = hit-call score of the fitted dose curve at least 0.9, where 1 is the maximum)
How it was run: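 Tubule length quantified by CD31 immunofluorescence imaging after fixation. HUVEC-HDF co-cultures (1:3) pre-grown 3 days with 10 ng/ml VEGF, then dosed 3 days in VEGF medium; 0.1 % DMSO vehicle baseline.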

[20] = VALA_TUBIPS_Agonist_CellCount: Viability Assessment in the VALA Sciences human iPS-derived Endothelial Tubule Formation (TUBIPS) Agonism Assay (AID 2284338; active = hit-call score of the fitted dose curve at least 0.9, where 1 is the maximum)

Measured: AC50

CCCCOC(=O)c1ccc(O)cc1
active: [1] 38.2 µM | [2] 55.3 µM | [3] 100 µM | [4] 54.3 µM | [7] 152 µM | [8] 56.3 µM | [9] 66.5 µM | [10] 37.9 µM | [11] 51.6 µM | [12] 21.6 µM | [13] 89.2 µM
inactive: [5] | [6]

CC(C)(c1cc(Br)c(O)c(Br)c1)c1cc(Br)c(O)c(Br)c1
inactive: [14]

Clc1ccccc1C(c1ccccc1)(c1ccccc1)n1ccnc1
active: [4] 0.129 µM | [5] 0.117 µM
inactive: [6]

CC/C(=C(/CC)c1ccc(O)cc1)c1ccc(O)cc1
active: [1] 1.54 µM | [2] 1.24 µM | [3] 2.43 µM | [7] 2.78 µM | [8] 0.65 µM | [9] 0.891 µM | [10] 1.58 µM | [11] 1.83 µM | [12] 7.85 µM | [13] 1.9 µM

O=C1O[C@H]([C@@H](O)CO)C(O)=C1O
inactive: [14] | [15] | [16]

O=c1c(-c2ccc(O)cc2)coc2cc(O)cc(O)c12
active: [4] 21.6 µM | [5] 6.78 µM
inactive: [6]

CO[C@H]1/C=C/O[C@@]2(C)Oc3c(C)c(O)c4c(O)c(c(/C=N/N5CCN(C)CC5)c(O)c4c3C2=O)NC(=O)/C(C)=C\C=C\[C@H](C)[C@H](O)[C@@H](C)[C@@H](O)[C@@H](C)[C@H](OC(C)=O)[C@@H]1C
inactive: [3] | [12]
active: [2] 72.4 µM | [7] 83.6 µM | [8] 70.3 µM | [9] 88.8 µM | [10] 41.5 µM | [11] 137 µM | [13] 59.9 µM

O=C(Nc1ccc(Cl)cc1)Nc1ccc(Cl)c(Cl)c1
inactive: [17]

CCCCCCCCOC(=O)c1cc(O)c(O)c(O)c1
active: [19] 50 µM | [20] 24.2 µM
inactive: [18]

OCCO
inactive: [1] | [2] | [3] | [8] | [9] | [10] | [12] | [13]

CC(=O)N1CCN(c2ccc(OC[C@H]3CO[C@](Cn4ccnc4)(c4ccc(Cl)cc4Cl)O3)cc2)CC1
inactive: [4] | [6]
active: [5] 0.947 µM
